For part of these data: Measured potencies and affinities stand elsewhere.
Key:
Staphylococcus aureus = assay: Antibacterial activity against Staphylococcus aureus MRSA ATCC 43300 (CO-ADD:GP_020); MIC in CAMBH media using NBS plates, by Resazurin F(560/590); format: functional; details: Concentration 20 uM, ASSAY_TEST Inhibition of Bacterial Growth, detection method Resazurin, Fluorescence (ex560/em590), MEDIA CAMHB, plate type 384well, CORNING #3640, time 18 hr
Acinetobacter baumannii = assay: Antibacterial activity against Acinetobacter baumannii ATCC 19606 (CO-ADD:GN_034); MIC in CAMBH media using NBS plates, by Resazurin F(560/590); format: functional; details: Concentration 20 uM, ASSAY_TEST Inhibition of Bacterial Growth, detection method Resazurin, Fluorescence (ex560/em590), MEDIA CAMHB, plate type 384well, CORNING #3640, time 18 hr
Escherichia coli = assay: Antibacterial activity against Escherichia coli ATCC 25922 (CO-ADD:GN_001); MIC in CAMBH media using NBS plates, by Resazurin F(560/590); format: functional; details: Concentration 20 uM, ASSAY_TEST Inhibition of Bacterial Growth, detection method Resazurin, Fluorescence (ex560/em590), MEDIA CAMHB, plate type 384well, CORNING #3640, time 18 hr
Klebsiella pneumoniae = details: Concentration 20 uM; ASSAY_TEST Inhibition of Bacterial Growth; detection method Absorption (OD600); MEDIA CAMHB; plate type 384well; NBS; CORNING #3640; time 18 hr
Candida albicans = details: 20 µM
Cryptococcus neoformans = details: Concentration 20 uM; ASSAY_TEST Inhibition of Fungal Growth; detection method Resazurin; Absorption (OD600-OD570); plate type 384well; NBS; CORNING #3640

| SMILES | Inhibition (Staphylococcus aureus) | Inhibition (Acinetobacter baumannii) | Inhibition (Escherichia coli) | Inhibition (Klebsiella pneumoniae) | Inhibition (Candida albicans) | Inhibition (Cryptococcus neoformans) |
| --- | --- | --- | --- | --- | --- | --- |
| Sc1nc2ccccc2c2ccccc12 | -5.22% | -10.6% | 1.21% | 0.71% | 24.1% | 19.7% |
| CC1=CC(C)(C)Nc2ccc(Cc3ccc4c(c3)C(C)=CC(C)(C)N4)cc21 | 2.44% | 4.53% | -20.49% | -0.68% | 14.9% | 28.4% |
| CCOc1ccc(NC(=O)c2cc3ccccc3cc2O)cc1 | -0.31% | -4.15% | -2.29% | 2.5% | 7.38% | -4.09% |
| c1ccc(Nc2cccc3c(Nc4ccccc4)cccc23)cc1 | -4.86% | -14.93% | 9.5% | 12.7% | -0.47% | -1.96% |
| Clc1cc2c(c(CSc3nc4ccccc4n4cccc34)c1)OCOC2 | 18.29% | 11.44% | -3.64% | 3.77% | 0.34% | 2.56% |
| CN(C)c1ncnc2c1ncn2-c1ccccc1 | -6.98% | -8.04% | 0.85% | 6.41% | 1.36% | -5.49% |
| O=C1OC(Cc2ccccc2)C(c2ccccc2)C1=O (stereo not given) | 9.75% | 11.9% | 6.23% | 14.26% | 6.87% | -15.19% |
| O=C(NC(=S)Nc1cc(Cl)ccc1O)c1cccc(Br)c1 | 15.1% | 1.75% | -0.44% | 14.73% | -2.09% | -0.86% |
| O=S1(=O)CSCS(=O)(=O)C1 | -12.69% | -2.62% | -18.14% | 0.72% | 5.55% | 27.89% |
| COCCn1c2nc(=O)n(-c3ccccc3)c(=O)c-2nc2ccccc21 | 12.62% | -2.61% | 6.79% | 23.4% | 1.39% | 4.88% |
| O=C(c1ccccc1)c1ccc(-c2ccc(O)cc2)cc1 | -4.49% | -14.62% | 8.24% | 15.69% | 6.54% | -10.56% |
| COc1cc(S(N)(=O)=O)c(OC)cc1N | 4.84% | -10.8% | 11.54% | 5.18% | 1.19% | -0.85% |
| Cn1c([N+](=O)[O-])cnc1N1CCN(c2nncs2)C1=O | 0.67% | -10.23% | 2.52% | 15.88% | 1.82% | -10.17% |
| CC(C)N(C(=O)c1cccc([N+](=O)[O-])c1)C(C)C | 9.59% | -13.76% | 4.26% | 0.52% | 0.26% | -4.03% |
| Cn1c(=O)c2c(nc(Cc3ccccc3)n2C)n(C)c1=O | 3.97% | 12.97% | -5.53% | 15.33% | 4.11% | -7.23% |
| Cc1c(O)cnc2nn(-c3ccccc3)c(=N)n12 | 11.23% | 10.25% | 2.75% | 9.94% | 3.98% | -5.13% |
| OCc1ncccc1O | -1.04% | -10.34% | -5.68% | 25.51% | 3.22% | 0.67% |
| Sc1ncnc2c1cnn2-c1ccccc1 | -0.19% | -10.1% | 15.12% | 7.13% | 16.7% | 30.67% |
| c1ccc2nc(NN=C3CCCCC3)ccc2c1 | 9.39% | -16.84% | 10.6% | 9.11% | 3.78% | -6.92% |
| C[C@]12CC[C@H](O)CC1=CC[C@@H]1[C@@H]2CC[C@]2(C)c3n[nH]cc3C[C@@H]12 | 17.35% | 7.15% | 13.22% | 4.71% | -0.24% | -13.74% |
| CCOC(=O)c1cc(-c2cccnc2)nc2c(Cl)cc(Cl)cc12 | 15.12% | -10.84% | 5.86% | 9.75% | 4.8% | -6.65% |
| CC(=O)NCCCOc1ccc([N+](=O)[O-])cc1Cl | 3.67% | -1.89% | 11.85% | 3.56% | 0.9% | -4.3% |
| O=C(Nc1csnn1)c1csnn1 | -7.63% | -6.51% | -0.35% | -1.22% | 2.96% | 1.57% |
| COC(=O)C1=CC(=O)N2CCN=C2S1 | 6.62% | 15.89% | -3.52% | 13.6% | 3.42% | -1.02% |
| O=C(c1cccnc1)N1CCN(c2ccccc2Cl)CC1 | 7.8% | -13.63% | 10.26% | 11.81% | 2.66% | -13.57% |

| SMILES | Inhibition (Staphylococcus aureus) | Inhibition (Acinetobacter baumannii) | Inhibition (Escherichia coli) | Inhibition (Klebsiella pneumoniae) | Inhibition (Candida albicans) | Inhibition (Cryptococcus neoformans) |
| --- | --- | --- | --- | --- | --- | --- |
| O=C(O)C1CCC(=O)N1C(=O)OCc1ccccc1 (stereo not given) | 2.22% | -12.76% | 8.61% | 12.18% | -1.6% | -3.17% |
| CC(=O)CC(=O)Nc1ccc2ccccc2c1 | -8% | 10.6% | 5.41% | 9.32% | 7.43% | -13.72% |
| O=c1[nH]c(=S)c2ncn(-c3ccccc3)c2[nH]1 | -3.01% | -10.26% | 3.12% | 1.95% | 9.78% | -2.67% |
| COc1cc([N+](=O)[O-])ccc1NC(=O)Oc1ccc(NC(C)=O)cc1 | 1.87% | 5.68% | 0.56% | 4.62% | 0.51% | -16.29% |
| CN(C)/C=N/c1ccc(Cl)c(Cl)c1 | 2.81% | 14.75% | -10.37% | 19.84% | 8.37% | -5.94% |
| Cn1c(SCc2ccccn2)nc2c1c(=O)[nH]c(=O)n2C | 7.99% | -7.81% | 13.96% | 9.58% | 0.41% | -8.81% |
| O=Cc1c[nH]c2ncccc12 | 3.78% | -8.67% | 4.47% | 13.98% | 4.83% | -7.37% |
| Nc1cc(Nc2ccc(Br)cc2)nc(N)n1 | 4.17% | 10.22% | -12.19% | 18.33% | 4.62% | -4.88% |
| OC(COc1ccccc1)CN1CCN(c2ccccc2)CC1 (stereo not given) | 6.47% | -11.62% | 3.6% | 14.06% | 0.81% | -11.95% |
| Cn1c(=O)c2c(nc(Cc3ccc(N)cc3)n2C)n(C)c1=O | 12.3% | 8.51% | 1.69% | 16.58% | -1.67% | -5.25% |
| O=S1(=O)CCC(N(/N=C/c2ccco2)c2ccccc2)C1 (stereo not given) | 6.29% | -4.36% | -3.36% | 6.93% | -2.37% | -1.06% |
| O=C(O)C1C2OC3C(OC(=O)C31)C2Br (stereo not given) | 25.96% | 9.29% | 24.67% | 4% | 4.3% | 11.09% |
| O=C1C(Cl)=C(O)C2(Cl)C(Cl)=C(Cl)C12Cl (stereo not given) | 15.05% | 13.34% | 5.55% | 11.98% | 9.34% | -12.02% |
| CCNC(=O)Oc1cccnc1O | 2.22% | -10.2% | 11.39% | 5.97% | 1.04% | -16.02% |
| CC(=O)OC1CCC2(C)C(=CCC3C2CCC2(C)C3CC3OC4(CCC(C)CN4)C(C)C32)C1 (stereo not given) | -5.01% | -6.15% | 18.44% | 9.38% | 6.33% | 14.75% |
| O=C1C(Br)=Cc2cccc3cccc1c23 | 13.47% | -14.96% | 6.58% | 7.6% | 32.2% | 12.78% |
| Cn1c(=O)c2nc(SCc3ccccn3)[nH]c2n(C)c1=S | 8.4% | 9.84% | -0.48% | 14.94% | 0.94% | -2.39% |
| O=C(CC1C=Cc2ccccc2N1C(=O)c1ccccc1)c1ccccc1 (stereo not given) | 3.75% | 6.29% | 9.32% | 9.71% | 2.1% | -5.82% |
| NC(=O)c1ccccc1NC(=O)c1ccccc1Cl | -3.45% | -12.19% | 7.56% | 6.89% | 2.67% | -15.77% |
| CCOC(=O)c1csc(-c2ccc(COC(=O)c3ccccc3)o2)n1 | 13.59% | 3.92% | -0.69% | 10.14% | 4.97% | -13.35% |
| CCOC(=O)Cc1csc2nc(-c3ccccc3)nn12 | -0.44% | -7.19% | 5.98% | -2.91% | 3.06% | -9.7% |
| CC(C)Cc1nnc(N)s1 | 5.28% | -16.63% | 6.53% | 28.97% | 1.43% | -13.23% |
| COc1ccc(C(C)=O)cc1CO/N=C1\CSCc2ccccc21 | 16.78% | 9.55% | 4.94% | 9.39% | 18.6% | -2.91% |
| O=C(CN1CCCC1)Nc1nc(-c2ccc(Cl)cc2)cs1 | -2.74% | 10.5% | -10.54% | 13.35% | 4.21% | -1.35% |
| N#CC1C(=O)NC(=O)C(C#N)C12CCCC(C(F)(F)F)C2 (stereo not given) | 7.59% | 8.61% | -6.62% | 4.19% | 1.89% | -0.69% |
